Shown are actives, neighbours in structure and some others; about 4% of the full set was active somewhere.
p53null 39C kill = selectivity test: cytotoxicity in p53 null cells, nonpermissive temperature. H1299 p53-null (neo) cells, 39C, ATPlite viability, 24 h. Potency, µM (top dose mostly 46.1 µM), inactives show top-dose activity, negative = cell killing, most hits filed as cytotoxic. actives 0.97% (n = 55,000);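 also: potency is read from the fitted curve at half-maximal effect; 0% = DMSO only and -100% = full killing by 100 µM tamoxifen; nearly all actives have a fitted effect of over 50% in size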
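Concentration-response (up to 46 uM) was run for 24 h at the nonpermissive 39C on H1299-p53A138V or H1299-neo cells. ATP content was measured with ATPlite luminescence. AC50 values were Hill-modeled after normalizing between DMSO and 100 uM tamoxifen killing.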
SKOV3 invasion = inhibitors of ovarian cancer cell adhesion and invasion in omental model | SKOV3ip1-GFP adhesion/invasion on 3D omental model, fluorescence | Potency, µM (highest dose often 45.8 µM), for inactives: at the highest dose activity change, negative = inhibition, hits mostly inhibitors | actives 0.1% (n = 46,000);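 also: potency is read from the fitted curve at half-maximal effect; plate controls were DMSO wells for no effect and tomatine positive control wells for full effect; nearly all actives have a fitted effect of over 65% in size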
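A 3D layer of primary human omental fibroblasts, mesothelial cells, fibronectin and collagen I, grown 48 hr, received SKOV3ip1-GFP cells in serum-free medium plus compounds at 0.36-46 umol/L. After 2 hr RT and 16 hr 37 C, fixed adherent GFP cells were counted; normalized to DMSO and tomatine.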
DRV1 agonist = GPR32 (DRV1) agonism, beta-arrestin recruitment; O75388; CHO-K1 GPR32 beta-arrestin PathHunter luminescence, 90 min; zero percent set by DMSO-only wells; activation, % at 76.9 µM; actives 2.5% (n = 48,000); AID 1346428;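 active = activation of at least 60% and not above a set upper limit, about 1 call in 100 departs from these limits; inconclusive = activation of 40% to 60%, or above that upper limit; inactive = activation under 40%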; also: 0% is about no effect
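Engineered CHO-K1 line co-expressing GPR32-ProLink and EA-beta-arrestin. Compound treatment lasted 90 min at 37 °C. Luminescence was recorded after 1 h with substrate at ambient temperature, relative to DMSO basal wells.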
NTMT1 inhibitor = blocks human N-terminal methyltransferase 1 activity; actives 2.5% (n = 59,000); Potency, µM (titrated, usually from 114 µM), inactives show at the highest dose activity change, negative = inhibition, usual class: inhibitors; AID 1645870; NTMT1 MTase-Glo SAH luminescence, purified enzyme;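 also: potency is read from the fitted curve at half-maximal effect; plate controls were DMSO vehicle for no effect and no enzyme for full effect; nearly all actives have a fitted effect of over 65% in size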
p53null 32C tox = selectivity test: cytotoxicity in p53 null cells, permissive temperature; Potency, µM (series often up to 46.1 µM), inactives show at the top dose activity change, negative = cytotoxicity, actives largely listed as cytotoxic; actives 0.62% (n = 55,000); H1299-neo p53 null cells, ATP luminescence, 24 h, 32C; AID 903;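 also: potency is read from the fitted curve at half-maximal effect; 0% = DMSO only and -100% = full killing by 100 µM tamoxifen; nearly all actives have a fitted effect of over 55% in size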
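H1299-neo (p53 null) cells, 600/well, treated 24 h at 32C with compound up to 46 uM; ATPlite luminescence viability, normalized to DMSO and 100 uM tamoxifen; AC50 by Hill fit.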
GALC G270D act = enhancers of human galactocerebrosidase G270D mutant activity in cells; P54803; 145M-Twi-hGALC-G270D cells, HMU-beta-Gal fluorescence, 48 h; Potency, µM (highest dose often 57.5 µM), most hits filed as activators; actives 0.1% (n = 45,000); AID 1159614; also: potency is read from the fitted curve at half-maximal effect; 0% is about no effect; nearly all actives have a fitted effect of over 65% in size
Target sequence (P54803 whole entry G286D): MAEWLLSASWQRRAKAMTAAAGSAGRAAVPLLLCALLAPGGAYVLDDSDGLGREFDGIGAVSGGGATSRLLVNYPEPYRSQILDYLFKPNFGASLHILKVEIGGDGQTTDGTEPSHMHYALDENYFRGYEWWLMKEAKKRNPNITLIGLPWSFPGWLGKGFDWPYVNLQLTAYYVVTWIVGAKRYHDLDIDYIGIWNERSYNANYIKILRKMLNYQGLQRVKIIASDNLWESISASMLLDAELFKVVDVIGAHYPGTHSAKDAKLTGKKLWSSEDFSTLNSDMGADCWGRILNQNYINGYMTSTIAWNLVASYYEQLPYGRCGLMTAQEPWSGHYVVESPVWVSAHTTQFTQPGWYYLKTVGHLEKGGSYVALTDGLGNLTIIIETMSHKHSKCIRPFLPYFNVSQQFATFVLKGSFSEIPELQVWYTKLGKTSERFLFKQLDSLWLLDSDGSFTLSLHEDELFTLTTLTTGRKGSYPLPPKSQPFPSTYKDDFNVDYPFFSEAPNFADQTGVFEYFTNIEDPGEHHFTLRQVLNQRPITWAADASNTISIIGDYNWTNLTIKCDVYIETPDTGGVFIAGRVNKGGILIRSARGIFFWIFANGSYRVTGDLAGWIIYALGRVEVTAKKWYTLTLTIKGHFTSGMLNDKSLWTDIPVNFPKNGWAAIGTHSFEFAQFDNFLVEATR
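qHTS, 1536-well; 145M-Twi-hGALC-G270D cells (WT line also made) in DMEM/F12 + 10% FBS; compound incubation on live cells; HMU-β-gal 0.1 mM final, pH 5.2, NaTC; carbonate stop; fluorescence increase = enhanced residual activity.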
* marks the source's active call; other numbers are inactive results; ! = not active in a repeat; [ ] = dose if it differs, or a comment. Unless noted, calls follow the shape of the dose curve; as a rule, active = well fitted curve in the direction sought with a large enough effect; inconclusive = small, poorly fitted or top-dose-only effect, or another doubt; inactive = no such curve, though single readings can be large; an effect the other way counts as inactive or inconclusive.

For COCCCNC(=O)c1ccc2nc(CCc3ccccc3)oc2c1 the results were p53null 39C kill inconclusive, SKOV3 invasion 0%, DRV1 agonist -18, NTMT1 inhibitor 0%, p53null 32C tox -13% and GALC G270D act inactive.
For COC(=O)[C@H](c1ccccc1Cl)N1CCC2SC(=O)C=C2C1 (stereo partly specified) the results were NTMT1 inhibitor 1%[57.5 µM].
Screening CCOCCCNC(=O)c1c[nH]c2ccc(S(=O)(=O)Nc3cccc(Cl)c3C)cc2c1=O returned p53null 39C kill -3%, SKOV3 invasion 2%, DRV1 agonist 65*, NTMT1 inhibitor 89µM*, p53null 32C tox 14% and GALC G270D act inactive.
CCS(=O)(=O)c1ncc(Cl)c(C(=O)N2CCN(c3cccc(Cl)c3)CC2)n1 was read as p53null 39C kill 3.2µM*, SKOV3 invasion inactive, DRV1 agonist -22, NTMT1 inhibitor -3%, p53null 32C tox inconclusive and GALC G270D act inactive.
O=C(Cc1ccc(Cl)cc1)Nc1ccc2oc(-c3ccc(F)cc3)nc2c1 was read as p53null 39C kill -17%, SKOV3 invasion -7%, DRV1 agonist inconclusive, NTMT1 inhibitor inconclusive, p53null 32C tox -5% and GALC G270D act inactive.
Cc1ccc(NC(=O)c2ccc3snnc3c2)cc1Cl was read as p53null 39C kill inconclusive, SKOV3 invasion inactive, DRV1 agonist 95*, NTMT1 inhibitor -3%, p53null 32C tox -8% and GALC G270D act inactive.
Screening COc1cccc(-c2noc(COc3ccc(C(C)(C)C)cc3)n2)c1 returned p53null 39C kill -17%, SKOV3 invasion 3%, DRV1 agonist -6, NTMT1 inhibitor 8%, p53null 32C tox -13% and GALC G270D act inconclusive.
Screening Cc1cccc(CNc2ncnc3ccc(-c4ccoc4)cc23)c1 returned NTMT1 inhibitor 8%.
CCCCCc1nn2cc(-c3ccccc3)nc2s1 was read as p53null 39C kill 16µM*, SKOV3 invasion inactive, DRV1 agonist -11, NTMT1 inhibitor inconclusive, p53null 32C tox 10µM* and GALC G270D act inactive.
For COc1ccc(C(=O)NCCc2csc(-c3ccc(Cl)cc3)n2)cc1 the results were p53null 39C kill 2%, SKOV3 invasion inactive, DRV1 agonist 87*, NTMT1 inhibitor -2%, p53null 32C tox 14% and GALC G270D act inactive.
Brc1cnc2nc(SCc3ccncc3)[nH]c2c1 was read as NTMT1 inhibitor 18%.
Screening COC(=O)c1ccccc1NC(=O)c1cc2ccccn2n1 returned p53null 39C kill inconclusive, SKOV3 invasion inconclusive, DRV1 agonist 12 and p53null 32C tox -15%.
C=Cc1ccc(Cn2c(C(=O)O)c(CNCCc3ccco3)c3ccc(C)cc32)cc1 was read as p53null 39C kill 4%, SKOV3 invasion inactive, DRV1 agonist 88*, NTMT1 inhibitor 2%, p53null 32C tox -2% and GALC G270D act inactive.
COc1cc(C2N=C(N)Nc3nc4ccccc4n32)ccc1OCCC(C)C (stereo unspecified) was read as SKOV3 invasion inactive, DRV1 agonist 34, NTMT1 inhibitor -6% and GALC G270D act inactive.
Screening COc1ccc(CCn2c(=O)c3ccccc3n(CC(=O)Nc3cccc(C)c3)c2=O)cc1OC returned p53null 39C kill 18%, SKOV3 invasion 2%, DRV1 agonist -9, NTMT1 inhibitor -9%, p53null 32C tox 3% and GALC G270D act inactive.
`Cc1cc(N[S+](=O)([O-])c2cc3c(cc2Cl)CCC(=O)N3)ccc1Br` gave NTMT1 inhibitor -5%[57.5 µM].
Screening CCOc1ccc(/C=C/C(=O)Nc2sc3c(c2C(=O)OC)C(C(=O)OC)CC3)cc1 (stereo unspecified) returned p53null 39C kill 17%, SKOV3 invasion 3%, DRV1 agonist -6, NTMT1 inhibitor 10µM*, p53null 32C tox 7% and GALC G270D act inactive.
For O=C(Nc1ccc(S(=O)(=O)Nc2nc(-c3ccccc3)cs2)cc1)c1ccc2ccccc2c1 the results were NTMT1 inhibitor -10%.
CCc1oc2ccccc2c1C(=O)c1cc(I)c(O)c(I)c1 was read as DRV1 agonist 0, NTMT1 inhibitor 20µM* and GALC G270D act inactive.
For O=S(=O)(Nc1ccc(Br)cc1)c1ccc2nc(-c3ccccc3)[nH]c2c1 the results were p53null 39C kill inconclusive, SKOV3 invasion inactive, DRV1 agonist inconclusive, NTMT1 inhibitor -9%, p53null 32C tox -1% and GALC G270D act inactive.
`Cc1ccc2c(c1)c(=O)c1ccccc1n2CCCC(=O)Nc1ccc(C)c(C)c1` gave p53null 39C kill 6%, SKOV3 invasion inconclusive, DRV1 agonist -2, NTMT1 inhibitor -5%, p53null 32C tox 20% and GALC G270D act 40µM*.
For C=C1CCC2C(C)(COC3OC(COC(=O)CC(=O)O)C(O)C(O)C3O)CCCC2(C)C1CCC1=CCOC1=O (stereo unspecified) the results were NTMT1 inhibitor -9%[29.8 µM].
`Oc1ccc(CNc2cc(Cl)ccn2)c2cccnc12` gave NTMT1 inhibitor -5%.
CN(C)c1cc(NC(=O)CNC(C)(C)C)c(O)c2c1C[C@H]1C[C@H]3[C@H](N(C)C)C(=O)C(C(N)=O)=C(O)[C@]3(O)C(=O)C1=C2O was read as NTMT1 inhibitor 40µM*.
For O=C(O)c1ccccc1-c1ccc(/C=c2\sc3nc4cc(Br)cnc4n3c2=O)o1 the results were NTMT1 inhibitor 35µM*.
Screening Nc1nc2c(ncn2C2OC3COP(=O)(O)OC3C2O)c(=O)[nH]1 (stereo unspecified) returned NTMT1 inhibitor -13%[57.5 µM].
For COc1cc(Oc2ccnc3cc(OC)c(OC)cc23)ccc1NC(=O)NC(C)c1nccs1 (stereo unspecified) the results were SKOV3 invasion -7% and NTMT1 inhibitor 79µM*!.
Screening CCCOc1ccc(-c2nc(N3CCC(C)CC3)c3ccccc3n2)cc1 returned p53null 39C kill 5%, SKOV3 invasion inactive, DRV1 agonist 15 and p53null 32C tox 3%.
`CCOc1ccc(CCNC(=O)c2cc3cc4ccc(OC)cc4nc3s2)cc1OCC` gave p53null 39C kill 10%, SKOV3 invasion inactive, DRV1 agonist 65*, NTMT1 inhibitor 13%, p53null 32C tox -2% and GALC G270D act inactive.
`Cc1ccccc1CSc1nc2c(sc3ccccc32)c(=O)n1CCCOC(C)C` gave p53null 39C kill 16%, SKOV3 invasion 2%, DRV1 agonist 21, NTMT1 inhibitor 7%, p53null 32C tox 2% and GALC G270D act inactive.
Screening O=C(Nc1ccc(Cl)c([N+](=O)[O-])c1)Nc1nnc(C2CCCCC2)s1 returned NTMT1 inhibitor 6%.

Bioassay records: PubChem, National Center for Advancing Translational Sciences (NCATS)
